# From PubChem BioAssay (EPA / NIEHS)
# Activity calls are given as the source filed them. The calls were made as follows: active = hit-call score of the fitted dose curve at least 0.9, where 1 is the maximum; inactive = score below 0.9.
# Read-out: matrix metalloproteinase-3 (MMP3), MMP3 (gene 4314)
# Test: LTEA_HepaRG_MMP3: Life Technologies and Expression Analysis (LTEA) Assay for matrix metalloproteinase-3 (MMP3) using HepaRG (AID 2283519)
# Settings: mRNA level, 48 h; actives raise or lower the signal
# Description: LTEA_HepaRG is a cell based, multiplexed-readout assay that uses HepaRG, a human liver cell line, with measurements taken at 48 hours after chemical dosing on a 96-well plate.LTEA_HepaRG_MMP3 is one of 102 assay component(s) measured in the LTEA HepaRG cell culture assay. It is a marker of Fibrosis.Data from the assay component LTEA_HepaRG_MMP3 was analyzed into 1 endpoint. This assay endpoint, LTEA_HepaRG_MMP3, was analyzed with bidirectional fitting relative to DMSO as the negative control and baseline of activity. Using a type of inducible reporter, measures of mRNA induction for gain or loss-of-signal activity can be used to understand regulation of transcription factor activity. To generalize the intended target to other relatable targets, this assay endpoint is annotated to the protease intended target family, where the subfamily is matrix metalloproteinase.
# A total of 1060 chemcials from the ToxCast library were tested in eight-point concentration-response experiments. Cell culture and cytotoxicity assays were conducted at Thermo Fisher Scientific's Custom Services facility (Madison, WI). A single lot of human HepaRG cells (Thermo Fisher Scientific, Frederick, MD) was used for the cell culture experiments. 96-well format collagen type I coated plates of human HepaRG cells were prepared using established methods. Briefly, cryopreserved HepaRG cells were thawed, plated at a density of approximately 100,000 cells/well in HepaRG Thaw, Plate, and General Purpose media (HPRG770, Thermo Fisher Scientific), and incubated for 48 hours. 0.5% DMSO was selected as vehicle control to balance the requisite need of DMSO in HepaRG cultures to maintain differentiation (for example, baseline metabolism, proportions of hepatocytes vs. cholangiocytes), while enabling further hepatic receptor pathway activation (for example, PXR and CAR) in response to chemical exposure. 48 hours after plating, the culture medium was replaced with HepaRG Serum-Free Incudtion Media. Cells were exposed to each test chemical in duplicate and maintained in CO2 incubators for another 48 hours. Chemical plates were thawed to room temperature and 200x concentrations of treatment groups were prepared. 8-point conentration-reponse curves were made with the highest exposure at 100 uM, followed by half-log dilutions, all in 0.5% DMSO. Each test plate contained variouse controls, induction positive controls (1mM phenobarbital), cytotoxicity positive controls ([…] aflatoxin B1), vehicle controls (0.5% DMSO), and total lysis controls (0.5% DMSO). Cell morphology images were taken using an Essen IncuCyte FLR automated microscope, with six 96-well plates imaged in about 24 minutes. Images were captured and exported and JPEG files. Spent culture media was transfered to black-well plates for the LDH assay, and remaining media was sorted at -80 C for later use. Cells were treated with RLT buffer and frozen until shipped for gene expression analysis. Total RNA was isolated from the cell suspension in 75 uL of Buffer RLT (Qiagen, Germantown, MD 20874) by Quintiles/Expression Analysis (Durham, NC) using a custom isolation procedure. Total RNA from each plate well was transferred to a preamplification plate. Fluidigm's 96.96 Dynamic ArrayTM (Fluidigm, Amsterdam, the Netherlands) technology was used for gene expression analyses by quantitative reverse transcription polymerase chain reaction (qRT-PCR, performed by Quintiles/Expression Analysis, Durham, NC)89. Standard TaqManTM Assays (Applied Biosystems/ThermoFisher Scientific, Foster City, CA) were used to assess the expression of 93 genes selected based on their selectivity and sensitivity to important hepatic receptors known to be modulated by environmental chemicals; importance in human hepatocyte functionality; and hepatotoxicity. […]
Compound,outcome,AC50
CC[C@@H]1C[C@H](N(Cc2cc(C(F)(F)F)cc(C(F)(F)F)c2)C(C)=O)c2cc(C(F)(F)F)ccc2N1C(=O)OC(C)C,inactive,–
O=C1CCC(C2CCCCC2)CC1,inactive,–
CN1C(=O)CC[C@H]1c1cccnc1,inactive,–
Cc1oc2c(NC(=O)c3c(Cl)cccc3Cl)cccc2c1C(C)(C)O,inactive,–
CO[C@H]1/C=C/O[C@@]2(C)Oc3c(C)c(O)c4c(O)c(c(/C=N/N5CCN(C)CC5)c(O)c4c3C2=O)NC(=O)/C(C)=C\C=C\[C@H](C)[C@H](O)[C@@H](C)[C@@H](O)[C@@H](C)[C@H](OC(C)=O)[C@@H]1C,inactive,–
CN(C)C(=O)C1(N2CCCCC2)CCN(CC[C@@]2(c3ccc(Cl)c(Cl)c3)CN(C(=O)c3ccccc3)CCO2)CC1,inactive,–
Cc1cccc2ccccc12,inactive,–
COc1ccc2cc(S(=O)(=O)N[C@H](CC(=O)N[C@H](Cc3ccc(CN4[C@H](C)CCC[C@@H]4C)cc3)C(=O)N(C)C(C)C)c3ccc4c(c3)OCO4)ccc2c1,inactive,–
CC(C)(C)c1csc(-c2cc3cc(OCc4ccccc4CC(=O)O)ccc3o2)n1,–,85.6 µM (active)
CCO[Si](CCCNC(N)=O)(OCC)OCC,inactive,–
CN(C)c1ccc(C(=C2C=CC(=[N+](C)C)C=C2)c2ccc(N(C)C)cc2)cc1,–,9.34 µM (active)
CCCOC(=O)c1cc(O)c(O)c(O)c1,inactive,–
O=C(O)c1ccccc1-n1cc(C(=O)O)c(=O)c2cc(Nc3c(F)cc(F)cc3Cl)c(Cl)cc21,inactive,–
COCC(C)OCC(C)OCC(C)O (stereo not given),inactive,–
C[C@]12CC[C@@H]3c4ccc(O)cc4CC[C@H]3[C@@H]1CCC2=O,inactive,–
CCCCCCCCOC(=O)c1cc(O)c(O)c(O)c1,inactive,–
CCCCCCCC[Si](OCC)(OCC)OCC,inactive,–
c1ccc(C[n+]2cccc3ccccc32)cc1,inactive,–
CCOC(=O)O[C@H](C)OC(=O)c1ccc2c(c1)cc(C(=O)NC1CCN(C(C)C)CC1)n2Cc1cc(-c2ccc(Cl)s2)on1,–,47.2 µM (active)
CC(C)(C)c1cc(/C=C2\SC(N)=NC2=O)cc(C(C)(C)C)c1O,–,3.52 µM (active)

Compound,outcome,AC50
c1ccc2ccccc2c1,inactive,–
c1ccc2n[nH]nc2c1,inactive,–
O=CCCCC=O,inactive,–
Cc1cc2c(cc1C(F)(F)F)N(C(=O)Nc1ccc(Oc3cccnc3C)nc1)CC2,inactive,–
CCCC(=O)OCCC(C)C,inactive,–
O=C(OCCCCCCOC(=O)c1ccccc1)c1ccccc1,inactive,–
COc1cccc([C@H](O)C2CCN(CCc3ccc(F)cc3)CC2)c1OC,inactive,–
Cc1cc(F)ccc1-c1cc(N2CC[C@@H](O)[C@H]2CO)ncc1N(C)C(=O)C(C)(C)c1cc(C(F)(F)F)cc(C(F)(F)F)c1,inactive,–
CC[C@H](NC(=O)c1cc(F)ccc1NS(=O)(=O)c1cccc2cccnc12)c1ccccc1,inactive,–
Cc1ccc2oc(CN(Cc3ccccc3)C(=O)Nc3c(F)cc(F)cc3F)c(-c3ccc(Cl)cc3)c2c1,inactive,–
CC/C(=C(/CC)c1ccc(O)cc1)c1ccc(O)cc1,inactive,–
Cc1occc1C(=O)Nc1ccc(C(=O)N2CCC(F)(F)/C(=C\C(=O)N3CCC(N4CCCCC4)CC3)c3ccccc32)cc1,inactive,–
CN1C(=O)N(c2ccccc2Br)Cc2cnc(Nc3ccc4c(c3)OCC(CO)O4)nc21 (stereo not given),inactive,–
CCN(Cc1cccc(S(=O)(=O)O)c1)c1ccc(C(=C2C=CC(=[N+](CC)Cc3cccc(S(=O)(=O)O)c3)C=C2)c2ccccc2S(=O)(=O)[O-])cc1,inactive,–
Cc1ccc(C(C)C)cc1,inactive,–
Oc1ccccc1,inactive,–
C[C@]12CC[C@@H]3c4ccc(O)cc4CC[C@H]3[C@@H]1CC[C@H]2O,inactive,–
CCN(Cc1cccnc1)C(=O)c1cccc(Cl)c1[C@]1(C)C(=O)N(Cc2ccc(OC)cc2OC)c2ccc(Cl)cc21,inactive,–
CC(=O)N1CCN(c2ccc(OC[C@H]3CO[C@](Cn4ccnc4)(c4ccc(Cl)cc4Cl)O3)cc2)CC1,–,24 µM (active)
CCCCCc1ccc(N)cc1,inactive,–
